Results published in ChEMBL document CHEMBL1157539, “Thousands of chemical starting points for antimalarial lead identification” (Nature, 2010).

These compounds were tested on HepG2 (assay: GSK_TCMDC: Percent inhibition of human HepG2 cell line. Test compounds present at 10uM.).
Assay type: functional

Point of comparison: `CN1CCN(c2ccnc3ccc(NC(=O)Nc4ccc(-c5ccncc5)c(C(F)(F)F)c4)cc23)CC1`, Inhibition 12%. Against it:
- CCCCC(=O)NC(c1cccs1)c1cc(Cl)c2cccnc2c1O (stereo not given) — higher, 50%
- Fc1ccc2[nH]c(-c3ccc(-c4ccc(CN5CCCCC5)cc4)cc3)nc2c1.O=C(O)C(F)(F)F — higher, 31%
- COc1cc(Nc2nccc(N3CCC(NC(=O)Nc4ccc5c(c4)OCO5)C3)n2)cc(OC)c1OC (stereo not given) — lower, 9%
- COc1ccc(-c2ccc(NC(=O)c3cccc(C#N)c3)cc2)cc1CN1CCN(C)CC1.O=C(O)C(F)(F)F — higher, 26%
- C=C[C@]1(C)C[C@@H](OC(=O)NC(=O)CCCS(=O)(=O)c2nnc(C)s2)[C@]2(C)[C@H](C)CC[C@]3(CCC(=O)[C@H]32)[C@@H](C)[C@@H]1O — lower, 0%
- COc1ccc2nc(C)cc(N/N=C/C=C/c3ccccc3)c2c1 — higher, 27%
- O=C(Nc1ccc(Cl)cc1)Nc1cccc(CCNCc2ccccc2)c1.O=C(O)C(F)(F)F — higher, 16%
- COc1cc(Cc2cnc(N)nc2N)cc(OCCNC(=O)OCc2ccccc2)c1OC — lower, 6%
- c1ccc(N2CCN(c3cc(-c4cccnc4)nc(-c4ccncc4)n3)CC2)nc1 — higher, 22%
- O=C(NCCNc1ccnc(NCc2ccc(F)cc2)n1)c1cc2ccccc2s1 — lower, 6%
- CCOc1ccccc1C(=O)Nc1cccc(-c2nc3ncccn3c2C)c1 — lower, 0%
- Cc1cnc(C(=O)Nc2cccc(-c3cccc(-c4nc5cccc(C)c5[nH]4)c3)c2)cn1 — higher, 15%
- CC(C)Cn1cc(C2CCN(CCN3CCC(CNC(=O)c4ccc(NC(=O)c5cc(Cl)cc(Cl)c5)cc4)CC3)CC2)c2ccccc21 — higher, 53%
- O=C(Nc1cc(Cl)ccc1Cl)N[C@H]1CCN(CCCCCNC(=O)C2CC2c2ccc(Cl)c(Cl)c2)C1 (stereo not given in full) — higher, 49%
- COc1ccc(-c2cc(C(=O)N3CCc4ccccc43)c3ccccc3n2)cc1OC — lower, 5%
- O=C(/C=C/c1ccc(Cl)c(Cl)c1)NCCCCCN1CCC(CCCNC(=O)Nc2ccc(C(F)(F)F)cc2)CC1 — lower, 0%
- CCCNCc1ccc(-c2ccc(CN(CCOC)C(=O)CCc3ccc(OC)cc3)cc2)nc1.O=C(O)C(F)(F)F — lower, 11%
- CC(C)(C)OC(=O)NCC(=O)N(Cc1ccccc1)Cc1ccccc1 — lower, 0%
- Cc1cccc2nc(-c3cccc(-c4ccc(NC(=O)c5ccc(=O)[nH]n5)cc4)c3)[nH]c12 — higher, 18%
- CCCN(CCC)C(C)CCC(C)Nc1c2ccc(Cl)cc2nc2ccc(OC)cc12.Cl (stereo not given) — higher, 41%
- Cc1cc(OCCCN2CCC(NS(=O)(=O)c3ccc(C(F)(F)F)cc3)CC2)c2ccccc2n1 — the same, 12%
- Cl.N=c1c2c(n(Cc3ccccc3)c3c1CCC3)CCCC2 — lower, 4%
- CN1CCc2cc(O)c(NS(=O)(=O)c3ccc(-c4ccc(Cl)cc4)cc3)cc2CC1.Cl — lower, 7%
- Br.Oc1ccc(CCNCCCCCCNCCc2ccc(Cl)c(Cl)c2)cc1O — higher, 21%
- Cc1cc(-c2cccc(CNCCc3ccc(Cl)cc3)c2)cnc1N.Cl — higher, 19%
- N#Cc1cccc(NC(=O)Nc2ccc3c(c2)CN(Cc2c[nH]c4ncccc24)C3)c1 — lower, 0%
- Cc1nn(-c2ccnc3cc(Cl)ccc23)c(C)c1C(=O)NCc1cc(Cl)cc(Cl)c1 — lower, 0%
- Cl.N=c1n(CCN2CCCC2)c2ccccc2n1CC(O)c1ccc(Cl)c(Cl)c1 (stereo not given) — higher, 36%
- COc1ccccc1C(=O)Nc1ccc(Nc2nc(C)cc(N3CCOCC3)n2)cc1 — higher, 28%
- CN1CCN(CCCN(Cc2cccc(-c3cccc(CNCCc4ccccc4)c3)c2)C(=O)Nc2ccccc2)CC1.O=C(O)C(F)(F)F — higher, 92%
- CCOC(=O)c1ccc(NC(=O)N[C@@H](Cc2ccccc2)C(=O)NC2CCN(Cc3ccc(O)cc3)C2)cc1 (stereo not given in full) — lower, 7%
- CCCCCN1CCC(CNS(=O)(=O)c2ccc(C(=O)Nc3cccc(C(F)(F)F)c3)cc2)CC1.O=C(O)C(F)(F)F — higher, 13%
- O=C(Nc1cccc(-c2ccc(-c3nc4ccccc4[nH]3)cc2)c1)Nc1ccc(F)c(F)c1F — higher, 45%
- Cc1cc(NC(=O)Nc2ccc3sccc3c2)c2ccccc2n1 — higher, 41%
- CCCOc1cc(Cc2cnc(N)nc2N)cc(OC)c1OC — higher, 21%
- CN1CCCN(Cc2ccc(-c3ccc(NC(=O)c4ccc(C#N)cc4)cc3)cc2)CC1.O=C(O)C(F)(F)F — higher, 30%
- CC[C@H]1CN(C/C=C/c2ccc(OC)cc2)CC[C@H]1CCCc1ccnc2ccc(O)cc12 — higher, 24%
- CCCC[C@@H](C(=O)NCc1ccccc1C(F)(F)F)N1C(=O)CCC1C(=O)Nc1ccc([N+](=O)[O-])cc1 (stereo not given in full) — lower, 7%
- O=C(C=Cc1ccc(Cl)c(Cl)c1)NCCCCCN1CCCC(CCCNC(=O)C2CC2c2ccccc2)C1 (stereo not given) — higher, 48%
